In PubChem BioAssay one finds composite z-score and z-score data, which are given here for 9 molecules.

Activity calls are given as the source filed them.

Assay [1] in a line: binders of probe aFSTL3 on microarray, primary screen, stem cell growth factor project, biochemical, small-molecule microarray, fluorescence 635/667 (AID 1064).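 Also: measures binding of the biotinylated anti-FSTL3 antibody to printed compounds.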 The conditions noted are these: higher = more signal.
A short description of assay [2]: binders from COS7 lysate, DM2A8 probe, primary screen, torsin A project, cell lysate, small-molecule microarray, fluorescence 635/667 (AID 1065). The conditions noted are these: higher = more signal, COS7 lysate expressing mutant human TOR1A.
Assay [3] in a line: binders of probe aFGF2 on microarray, primary screen, stem cell growth factor project, biochemical, small-molecule microarray, fluorescence 635/667 (AID 1067).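 Also: measures binding of biotinylated aFGF2 protein to printed compounds on slides; z-score merges feature fluorescence and signal-to-noise across triplicate slides.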 The conditions noted are these: higher = more signal.
A short description of assay [4]: binders of probe aFGF10 on microarray, primary screen, stem cell growth factor project, biochemical, small-molecule microarray, fluorescence 635/667 (AID 1071).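 Also: score merges 667 nm spot intensity and signal to noise from triplicate slides.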 The conditions noted are these: higher = more signal.
For assay [5], the target named is Neurogenic locus notch homolog protein 2 (Homo sapiens) (UniProt Q04721). The assay is described as follows: Notch2 binders on small-molecule microarrays, primary screen, biochemical, small-molecule microarray, 635 nm fluorescence, stem cell growth factors (AID 1073). The note with it: Notch2 binding, higher = more signal.
For assay [6], the target named is Pro-neuregulin-1, membrane-bound isoform (Homo sapiens) (UniProt Q02297). The assay is described as follows: NRG1 binders on small-molecule microarrays, primary screen, psychiatric disease protein project, biochemical, small-molecule microarray, fluorescence 635/667 (AID 1075).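 Also: score combines 667 nm spot fluorescence with signal to noise.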 The note with it: NRG1 binding, 635 nm fluorescence, higher = more signal.
Assay [7] has as its system Neuregulin-1 EGF-like domain. The assay is described as follows: binders of neuregulin-1 EGF-like domain, primary screen, biochemical, small-molecule microarray, 635 nm fluorescence (AID 1081).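 Also: binding of the protein to compounds printed on small-molecule microarray slides.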 The note with it: small-molecule microarray binding, higher = more signal.
Assay [8] in a line: FRG1 promoter luciferase signal modulators, primary screen, FRG1 inhibition for FSHD, cell-based, C2C12 myotubes, firefly/Renilla luciferase, luminescence (AID 1084). The note with it: higher = more signal, called active from +8 up or from −8 down.
Assay [9] in a line: binders of probe aFST on microarray, primary screen, stem cell growth factor project, biochemical, small-molecule microarray, fluorescence 635/667 (AID 1086).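 Also: score merges 667 nm fluorescence with signal-to-noise of each printed compound spot.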 The conditions noted are these: higher = more signal.
A short description of assay [10]: binders of probe aHhip on microarray, primary screen, stem cell growth factor project, biochemical, small-molecule microarray, fluorescence 635/667 (AID 1087).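 Also: score merges spot fluorescence at 667nm with spot signal to noise ratio.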 The note with it: higher = more signal.
Assay [11] deals with PRMT1 (protein arginine N-methyltransferase 1). The assay is described as follows: PRMT1 binders on small-molecule microarrays, primary screen, biochemical, small-molecule microarray, 635 nm fluorescence (AID 1088).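 Also: binding of Prmt1 protein to compounds spotted on small-molecule microarray slides.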 The note with it: small-molecule microarray binding, higher = more signal.
A short description of assay [12]: yeast growth modulation, basal conditions, primary screen, YJM789 clinical isolate, OD600, 24 h (AID 1089).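 Also: growth of clinical yeast isolate S. cerevisiae YJM 789 seeded 1000 cells per well; test concentration not given here.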 The conditions noted are these: S. cerevisiae YJM789 growth, higher = more signal, called active from +8 up or from −8 down.
Assay [13] is described as follows: fission yeast growth modulation, primary screen, strain 972, OD600, 24 h, no modulator (AID 1090).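 Also: basal condition with compound alone and no growth modifier present; test concentration not given here.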 The note with it: S. pombe 972 growth, higher = more signal, called active from +8 up or from −8 down.
A short description of assay [14]: S. cerevisiae growth modulation with rapamycin, primary screen, strain BY4716, OD600, 96 h (AID 1091). Also: test concentration not given here. The note with it: higher = more signal, called active from +8 up or from −8 down.
Assay [15] deals with Torsin-1A-interacting protein 2 (Homo sapiens) (UniProt Q8NFQ8). Description: LULL1 binders on small-molecule microarray, primary screen, cell lysate, human LULL1 lysate, 635/667 nm fluorescence (AID 1092).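 Also: probe is lysate of COS7 cells overexpressing human LULL1; score merges per-feature 667 nm fluorescence with signal-to-noise.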 The note with it: hLULL1 lysate binding, 635 nm fluorescence, higher = more signal.
Assay [16] is described as follows: E. coli growth modulation, two-sided OD650, primary screen, E. coli filamentation project, strain DRC41, 24 h (AID 1093).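 Also: MC1000 strain lacking acrAB efflux and sulA so SOS filamentation is blocked; test concentration not given here.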 The conditions noted are these: OD650, 24 h, higher = more signal, called active from +8 up or from −8 down.
Assay [17] is described as follows: small-molecule microarray binders of probe aLefty2, primary screen, biochemical, biotinylated probe, 635/667 nm fluorescence (AID 1094).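 Also: score merges spot fluorescence near 667 nm with spot signal-to-noise ratio.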 The note with it: higher = more signal.
The test system of assay [18] is Noggin (protein binding on small-molecule microarray). Description: Noggin binders on small-molecule microarray, primary screen, biochemical, 635/667 nm fluorescence (AID 1095).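 Also: score merges 667 nm feature fluorescence with signal to noise over triplicate slides.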 The note with it: 635 nm fluorescence, higher = more signal.
In assay [19] the target is Neurogenic locus notch homolog protein 3 (Homo sapiens) (UniProt Q9UM47). The assay is described as follows: NOTCH3 binders on small-molecule microarray, primary screen, biochemical, 635/667 nm fluorescence (AID 1096). The note with it: NOTCH3 binding, 635 nm fluorescence, higher = more signal.
The nature of assay [20]: small-molecule microarray binders of probe aEGFR, primary screen, biochemical, biotinylated probe, 635/667 nm fluorescence (AID 1097).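 Also: probe is a biotinylated anti-EGFR antibody binding compounds printed on slides; score combines fluorescence near 667 nm and signal to noise of each spot.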 The conditions noted are these: higher = more signal.

Chain of Torsin-1A-interacting protein 2 (Homo sapiens) (Q8NFQ8 whole entry, looked up): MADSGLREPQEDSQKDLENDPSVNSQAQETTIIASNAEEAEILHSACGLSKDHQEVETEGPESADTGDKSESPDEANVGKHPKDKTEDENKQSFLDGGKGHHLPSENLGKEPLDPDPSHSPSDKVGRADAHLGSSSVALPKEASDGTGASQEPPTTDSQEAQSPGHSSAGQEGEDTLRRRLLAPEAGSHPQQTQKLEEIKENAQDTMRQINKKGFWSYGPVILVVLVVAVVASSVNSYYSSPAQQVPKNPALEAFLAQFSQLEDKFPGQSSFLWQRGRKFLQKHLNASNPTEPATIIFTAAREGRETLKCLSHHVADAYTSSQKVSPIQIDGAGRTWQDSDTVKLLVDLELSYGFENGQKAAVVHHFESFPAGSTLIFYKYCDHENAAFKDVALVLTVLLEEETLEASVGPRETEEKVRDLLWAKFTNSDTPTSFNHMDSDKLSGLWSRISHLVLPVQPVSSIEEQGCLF
Chain of Pro-neuregulin-1, membrane-bound isoform (Homo sapiens) (Q02297 whole entry, looked up, the tested form may be a part, canonical isoform): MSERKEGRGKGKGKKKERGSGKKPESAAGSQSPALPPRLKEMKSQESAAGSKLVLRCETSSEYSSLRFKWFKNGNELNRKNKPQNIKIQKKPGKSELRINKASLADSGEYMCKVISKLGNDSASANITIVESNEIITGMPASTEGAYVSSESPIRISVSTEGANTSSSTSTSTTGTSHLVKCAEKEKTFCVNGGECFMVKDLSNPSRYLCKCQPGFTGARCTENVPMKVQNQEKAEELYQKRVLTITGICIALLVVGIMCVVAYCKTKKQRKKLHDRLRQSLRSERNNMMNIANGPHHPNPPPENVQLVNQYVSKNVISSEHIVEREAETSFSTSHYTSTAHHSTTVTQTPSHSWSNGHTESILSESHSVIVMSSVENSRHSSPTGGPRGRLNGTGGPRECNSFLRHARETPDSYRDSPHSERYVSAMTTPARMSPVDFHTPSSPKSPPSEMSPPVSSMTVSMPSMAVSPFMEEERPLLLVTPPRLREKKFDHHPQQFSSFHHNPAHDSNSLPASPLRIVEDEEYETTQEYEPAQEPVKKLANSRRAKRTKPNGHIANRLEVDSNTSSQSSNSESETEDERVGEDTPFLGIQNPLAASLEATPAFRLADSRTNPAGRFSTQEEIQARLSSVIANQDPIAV
Chain of Neurogenic locus notch homolog protein 3 (Homo sapiens) (Q9UM47 whole entry, looked up): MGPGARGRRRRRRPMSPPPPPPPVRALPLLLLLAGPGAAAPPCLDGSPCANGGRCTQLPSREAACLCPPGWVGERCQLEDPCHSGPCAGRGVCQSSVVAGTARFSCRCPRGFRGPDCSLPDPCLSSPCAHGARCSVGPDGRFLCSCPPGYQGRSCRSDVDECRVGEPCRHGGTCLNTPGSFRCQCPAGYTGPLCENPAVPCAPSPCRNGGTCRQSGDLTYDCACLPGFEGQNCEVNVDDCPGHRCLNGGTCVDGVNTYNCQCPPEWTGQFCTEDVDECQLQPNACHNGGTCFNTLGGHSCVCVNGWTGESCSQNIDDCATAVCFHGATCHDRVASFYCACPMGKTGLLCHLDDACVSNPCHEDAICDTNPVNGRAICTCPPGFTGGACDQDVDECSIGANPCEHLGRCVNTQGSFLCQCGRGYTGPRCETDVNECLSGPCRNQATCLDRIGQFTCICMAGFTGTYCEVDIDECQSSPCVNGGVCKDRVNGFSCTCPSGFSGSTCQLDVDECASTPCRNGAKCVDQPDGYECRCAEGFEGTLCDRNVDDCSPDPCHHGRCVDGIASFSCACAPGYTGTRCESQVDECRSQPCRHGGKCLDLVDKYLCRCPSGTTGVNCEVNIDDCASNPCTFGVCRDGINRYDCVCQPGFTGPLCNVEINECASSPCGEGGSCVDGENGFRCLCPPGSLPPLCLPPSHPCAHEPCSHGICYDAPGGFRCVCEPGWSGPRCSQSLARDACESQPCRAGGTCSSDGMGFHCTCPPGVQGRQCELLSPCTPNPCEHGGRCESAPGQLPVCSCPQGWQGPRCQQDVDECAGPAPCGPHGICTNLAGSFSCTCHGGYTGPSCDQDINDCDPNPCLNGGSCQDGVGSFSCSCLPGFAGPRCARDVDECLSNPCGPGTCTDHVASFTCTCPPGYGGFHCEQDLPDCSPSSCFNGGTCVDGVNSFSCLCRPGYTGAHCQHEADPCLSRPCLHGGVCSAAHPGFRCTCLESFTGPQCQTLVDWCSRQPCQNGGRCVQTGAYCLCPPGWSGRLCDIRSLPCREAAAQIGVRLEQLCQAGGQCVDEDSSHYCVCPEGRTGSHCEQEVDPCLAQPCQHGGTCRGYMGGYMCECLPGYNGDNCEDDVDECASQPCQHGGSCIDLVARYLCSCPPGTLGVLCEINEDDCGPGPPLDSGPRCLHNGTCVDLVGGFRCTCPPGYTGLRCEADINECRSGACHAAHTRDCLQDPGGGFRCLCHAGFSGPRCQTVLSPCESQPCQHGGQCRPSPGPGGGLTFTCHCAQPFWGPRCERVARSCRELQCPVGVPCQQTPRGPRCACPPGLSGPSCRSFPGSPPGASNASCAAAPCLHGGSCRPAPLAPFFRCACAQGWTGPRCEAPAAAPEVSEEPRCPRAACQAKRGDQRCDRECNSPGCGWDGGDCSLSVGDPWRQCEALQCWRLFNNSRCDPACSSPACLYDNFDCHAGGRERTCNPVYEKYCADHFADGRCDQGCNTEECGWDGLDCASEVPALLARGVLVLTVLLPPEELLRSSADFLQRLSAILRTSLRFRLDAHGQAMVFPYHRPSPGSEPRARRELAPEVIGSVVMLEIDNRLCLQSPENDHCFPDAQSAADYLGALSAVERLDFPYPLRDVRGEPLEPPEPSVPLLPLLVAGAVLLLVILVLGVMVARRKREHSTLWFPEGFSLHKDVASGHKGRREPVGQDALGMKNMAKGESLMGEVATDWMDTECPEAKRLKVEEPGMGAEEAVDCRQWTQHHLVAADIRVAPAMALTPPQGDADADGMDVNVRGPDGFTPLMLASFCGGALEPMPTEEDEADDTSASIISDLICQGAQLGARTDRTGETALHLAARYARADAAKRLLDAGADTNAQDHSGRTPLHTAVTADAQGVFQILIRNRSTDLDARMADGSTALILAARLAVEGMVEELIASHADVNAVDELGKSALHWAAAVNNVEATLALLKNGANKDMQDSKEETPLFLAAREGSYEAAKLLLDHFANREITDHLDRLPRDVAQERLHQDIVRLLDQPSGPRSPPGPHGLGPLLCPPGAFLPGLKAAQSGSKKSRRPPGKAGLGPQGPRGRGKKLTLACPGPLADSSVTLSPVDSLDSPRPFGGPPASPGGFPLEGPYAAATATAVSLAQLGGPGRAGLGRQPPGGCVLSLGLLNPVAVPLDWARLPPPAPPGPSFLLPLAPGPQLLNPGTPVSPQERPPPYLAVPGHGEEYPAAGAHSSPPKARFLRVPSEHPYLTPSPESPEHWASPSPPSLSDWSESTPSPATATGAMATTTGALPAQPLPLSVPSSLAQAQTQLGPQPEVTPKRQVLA

In the case of `COc1ccc([Si](C)(C)[C@H]2[C@H](CCO)O[C@@]3(C(=O)N(Cc4cccc(N(C=O)c5ccccc5)c4)c4ccccc43)[C@@H]2C)cc1`, the composite z-score was -0.364 in assay [1]; 0.35 in assay [2]; 0.0155 in assay [3]; 1.09 in assay [4]; 1.14 in [5]; 0.97 in [6]. The composite z-score is 1.08 in assay [7]; 0.638 in assay [9]; -0.236 in assay [10]; 1.56 in assay [11]; 2.91 in assay [15]; 0.0893 in assay [17]. Moreover, the composite z-score turned out to be 0.785 in [18], 1.07 in [19] and 0.0004 in [20]. The z-score in assay [8] is -0.837 (inactive); in [12] it was 1.08 (inactive); in [13], 0.604 (inactive); in [14], 10.6 (active); in assay [16], 2.01 (inactive).

On to `CC(C)C(CO)N1C(=O)[C@@H]2C3C(=O)OCCC/C=C\[C@H]3OC23C=CCN(Cc2ccccc2)C(=O)[C@@H]13` (stereo not given in full), for which the composite z-score was 0.598 in assay [1]; -0.217 in [2]; -0.0744 in [3]; 0.648 in [4]; -0.376 in [5]; 1.43 in assay [6]. The composite z-score in [7] was 1.58; in assay [9] it was -0.406; in assay [10], -0.134; in assay [11], -0.928; in assay [15] it was 1.18; in assay [17], -0.0598. The composite z-score was -0.989 in assay [18], -0.0928 in [19] and -0.148 in assay [20]. The z-score in assay [8] was 0.597 (inactive); in assay [12], -0.43 (inactive); in [13], -0.912 (inactive); in [14], -0.542 (inactive); in assay [16], 1.3 (inactive).

With `CCOC(=O)C1=CC[C@@H](c2ccccc2)N(S(=O)(=O)c2ccc(C)cc2)[C@H]1c1ccccc1I`, the composite z-score in [1] was -0.312; in [2], 0.215; in [3], 0.162; in [4], 0.571; in assay [5], 1.48; in [6] it was 1.05. Further, the composite z-score stood at 1.12 in assay [7]; 1.92 in [9]; 0.0662 in assay [10]; 0.98 in assay [11]; 2.63 in assay [15]; 0.52 in assay [17]. In addition, the composite z-score in assay [18] came to 0.22; in assay [19], 1.06; in [20], 0.0321. Moreover, the z-score in [8] was -2.08 (inactive); in assay [12], -0.323 (inactive); in assay [13], 0.666 (inactive); in assay [14], 0.607 (inactive); in assay [16], -0.162 (inactive).

Take `COCCCNC(=O)[C@@H]1c2ccccc2C(=O)N(Cc2ccc(OC(F)(F)F)cc2)[C@H]1c1ccc(CO)cc1`: the composite z-score in assay [1] is -0.388; in [2], 0.0383; in assay [3], 0.015; in [4], 0.235; in [5] it was 0.329; in assay [6] it was 0.244. For the same molecule, the composite z-score in [7] was 0.617; in assay [9], 0.541; in assay [10], 1.03; in assay [11] it was 1.34; in assay [15], 2.36; in [17], -0.0687. Further, the composite z-score in assay [18] was 0.489; in assay [19] it was 0.554; in assay [20], -0.0949. In addition, the z-score is -0.228 (inactive) in assay [8]; -0.975 (inactive) in assay [12]; -0.153 (inactive) in assay [13]; -0.97 (inactive) in assay [14]; -0.518 (inactive) in assay [16].

As for `C=C(COC)C(=O)CC[C@@H](OC(=O)c1ccccc1-c1ccccc1C(=O)O)c1ccc(OCCO)cc1`, the composite z-score in assay [1] was -0.209; in [2], 0.487; in assay [3] it was -0.132; in [4], -0.252; in assay [5], -0.638; in [6], -0.335. For the same molecule, the composite z-score in assay [7] is 0.685; in assay [9] it was -0.0463; in assay [10] it was -0.0994; in assay [11], 1.39; in assay [15], 0.886; in assay [17], -0.0341. For the same molecule, the values for the composite z-score in [18], in [19] and in assay [20] were 1.26, 0.505 and -0.139, respectively. The z-score in assay [8] was 2.6 (inactive); in assay [12], -0.656 (inactive); in assay [13] it was -0.943 (inactive); in assay [14] it was -0.856 (inactive); in assay [16] it was 0.315 (inactive).

Take `C=CCNC(=O)[C@H]1[C@@H]2C(=O)O[C@@H](c3ccccc3)[C@@H](c3ccccc3)N2[C@@H](c2ccccc2OCCO)[C@]12C(=O)N(C(=O)OCCOC)c1ccc(C#Cc3ccc(OC)cc3)cc12`: the composite z-score amounted to 0.0122 in assay [1]; 0.633 in [2]; 0.0074 in assay [3]; 0.668 in assay [4]; 0.615 in assay [5]; 1.33 in [6]. Further, the composite z-score in assay [7] is 1.21; in [9] it was 0.101; in [10] it was -0.0645; in [11] it was 1.55; in [15] it was 2.94; in [17], -0.0998. Also, the values for the composite z-score in assay [18], in assay [19] and in assay [20] were 0.173, 0.647 and -0.092, respectively. Besides, the z-score in [8] is 1.34 (inactive); in assay [12], 2.2 (inactive); in assay [13] it was 0.823 (inactive); in assay [14] it was 6.52 (inactive); in assay [16], 0.769 (inactive).

For `CCCCC(O)C1C=CC2C(=O)N(c3ccccc3)C(=O)C2N1Nc1ccc(C#N)cc1` (stereo not given), the composite z-score was 0.805 in [1]; -0.472 in assay [2]; -0.074 in assay [3]; 0.226 in [4]; 1.27 in assay [5]; 1.9 in [6]. The composite z-score in assay [7] was 1.41; in [9] it was 0.941; in [10], -0.112; in [11], 0.771; in assay [15] it was 3.14; in [17], 0.444. Also, the figures for the composite z-score in assay [18], in assay [19] and in [20] were -0.358, 0.473 and 0.247, respectively. Further, the z-score in assay [8] was 0.662 (inactive); in [12], 0.243 (inactive); in assay [13] it was 0.634 (inactive); in assay [14], 1.64 (inactive); in assay [16], -1.11 (inactive).

Consider `COCCOC(=O)N1C(=O)[C@@]2(c3cc(C#CCCO)ccc31)[C@H](c1ccc(OCCO)cc1)N1[C@H](c3ccccc3)[C@H](c3ccccc3)OC(=O)[C@H]1[C@@H]2C(=O)N1CCCCCCC1`, for which the composite z-score stood at 3.17 in assay [1]; 1.15 in assay [2]; 0.487 in assay [3]; 1.08 in assay [4]; 1.37 in [5]; 1.65 in [6]. In addition, the composite z-score in [7] was 1.16; in [9], 2.65; in assay [10], 3.2; in assay [11] it was 1.54; in assay [15] it was 2.82; in [17], 1.62. The results for the composite z-score in [18], in [19] and in [20] were 1.49, 1.04 and 0.611, respectively. Besides, the z-score in assay [8] is 0.278 (inactive); in [12] it was 0.869 (inactive); in assay [13], 0.277 (inactive); in [14] it was 3.69 (inactive); in assay [16] it was -0.405 (inactive).

For `COC(=O)[C@@]1(Cc2ccc(F)cc2)[C@H]2c3cc(C(=O)N(C)C)n(C)c3C[C@H]2CN1C(=O)c1ccccc1`, the composite z-score in [1] is -0.187; in assay [2], -0.609; in assay [3], 0.0364; in assay [4], 1.08; in [5] it was 1.58; in assay [6], 1.12. Also, the composite z-score is 1.16 in assay [7]; 0.229 in assay [9]; 0.0677 in assay [10]; -0.97 in assay [11]; 2.54 in assay [15]; 0.519 in [17]. The values for the composite z-score in assay [18], in [19] and in assay [20] were -0.608, 0.381 and 0.383, respectively. The z-score in assay [8] was 0.736 (inactive); in assay [12] it was 0.0108 (inactive); in assay [13], 0.476 (inactive); in assay [14], 0.08 (inactive); in assay [16] it was -0.339 (inactive).
